Screening results (PubChem)
ADAM17 inh: ADAM17 inhibitors, primary screen, biochemical, QFRET | recombinant ADAM17, EDANS/DABCYL FRET peptide cleavage | inhibition, % at 6.95 µM | 370,000 compounds, 0.83% hits;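 active = inhibition above the mean of compounds lying between control limits plus 3 SD, set per campaign, cut at about 8.5% in these data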;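 also: 0% = DMSO-only wells as the low control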
KLK7 zymogen act: proKLK7 zymogen activators, primary screen, biochemical, fluorescence intensity. Kallikrein-7 (Homo sapiens), P49862. purified proKLK7, EDANS-DABCYL substrate fluorescence; 100% is mature enzyme control, 0% vehicle. activation, % at 7 µM. 370,000 compounds, 0.9% hits. AID 652039, 2013;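 active = activation above the mean of all tested compounds plus 3 SD, computed per campaign excluding outliers beyond control limits, cut at about 13% in these data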
rCAG RNA binder: binders of r(CAG) RNA repeats, primary screen, biochemical, fluorescence; r(CAG) RNA repeat, TO-PRO-1 dye displacement fluorescence; inhibition, % at 3 µM; 370,000 compounds, 1.3% hits; AID 651821, 2012;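 active = inhibition above the plate cutoff, the mean of all test compounds on that plate plus 3 SD, cut at about 35% in these data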;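 also: 0% = DMSO alone and 100% = 100 µM mitoxantrone as full dye displacement; higher means more dye released from RNA so lower well fluorescence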
GRIN3A LBD mod: binders of NR3A ligand-binding domain, primary screen, biophysical, differential scanning fluorimetry, uHTS. AID 1259313, 2017. 340,000 compounds, 2.5% hits. Tm shift relative to glycine control, % at 25 µM. Glutamate receptor ionotropic, NMDA 3A (GRIN3A) ligand-binding domain. NR3A LBD differential scanning fluorimetry, Tm shift; 0% = protein alone, 100% = glycine-bound protein;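 active = melting temperature shift of at least 10% of the positive control shift, at one fixed dose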
AHR act: AHR activators, primary screen, cell-based, luminescence, luciferase reporter, human | AID 2796, 2010 | AHR-responsive luciferase reporter cells | activation, % at 5 µM | 320,000 compounds, 2.5% hits; in the data active = activation above about 47%;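 also: 0% = vehicle wells and 100% = reference agonist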
ADAM10 inh: human ADAM10 inhibitors, primary screen, biochemical, QFRET, HTS; recombinant ADAM10, EDANS/DABCYL FRET peptide cleavage, 3 h; inhibition, % at 7 µM; 370,000 compounds, 0.62% hits; AID 720582, 2013; Disintegrin and metalloproteinase domain-containing protein 10 (Homo sapiens), O14672;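 active = inhibition above a per-campaign cutoff equal to the mean of compounds falling between control-based bounds plus 3 SD, cut at about 20% in these data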;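 also: 0% = DMSO wells while the 100% control is not disclosed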
Target sequence (O14672 214-748 limits assumed): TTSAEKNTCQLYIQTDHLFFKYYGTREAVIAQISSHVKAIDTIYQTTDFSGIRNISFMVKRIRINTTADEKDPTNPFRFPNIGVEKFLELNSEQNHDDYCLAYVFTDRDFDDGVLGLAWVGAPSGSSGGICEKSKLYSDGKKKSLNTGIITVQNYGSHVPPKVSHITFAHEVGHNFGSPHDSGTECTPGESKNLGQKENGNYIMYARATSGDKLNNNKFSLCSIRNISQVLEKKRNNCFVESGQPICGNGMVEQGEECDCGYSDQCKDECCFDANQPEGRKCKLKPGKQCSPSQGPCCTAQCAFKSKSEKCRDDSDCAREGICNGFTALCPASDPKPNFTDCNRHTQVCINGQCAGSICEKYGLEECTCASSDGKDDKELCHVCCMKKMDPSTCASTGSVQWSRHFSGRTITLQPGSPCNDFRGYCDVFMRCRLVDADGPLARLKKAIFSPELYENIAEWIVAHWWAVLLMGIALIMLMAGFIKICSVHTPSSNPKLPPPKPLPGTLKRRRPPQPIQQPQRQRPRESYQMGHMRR
AHR act confirm: AHR activators, confirmation, cell-based, luminescence, luciferase reporter, human. activation, % at 9 µM. 2,300 compounds, 87% hits. shares compounds with AHR act. human cells, AHR-responsive luciferase reporter; in the data active = activation above about 49%;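 also: HepG2 hepatoma cells carrying a DRE-driven firefly luciferase reporter; 0% = vehicle wells and 100% = reference agonist wells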
PXR counter: human PXR activators, counter-screen for AHR activator project, cell-based, luciferase luminescence. activation, % at 11.6 µM. shares compounds with AHR act. 2,300 compounds, 88% hits. cell-based PXR reporter. AID 434939, 2010; in the data active = activation above about 11%;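 also: human hepatoma DPX-2 cells expressing full-length human PXR; 0% = DMSO and 100% = reference agonist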
The depositor's hits bear a star; i = inactive; . = no result given. In the library only some 7% were active in any assay of this set; here they are far more common.

SMILES	ADAM17 inh	KLK7 zymogen act	rCAG RNA binder	GRIN3A LBD mod	AHR act	ADAM10 inh	AHR act confirm	PXR counter
CN(CC(O)Cn1c2ccccc2c2ccccc21)S(C)(=O)=O (stereo not given)	1	0	-3	-1	17	0	.	.
CCC1NC(=O)c2cccnc2-n2c1nc1ccc(OC)cc1c2=O (stereo not given)	-2	0	2	.	.	-1	.	.
Nc1ccc(-c2nc(-c3ccccc3)nc3ccccc23)cc1	-58	1	11	7	8	-98	.	.
Cc1noc2c1C(c1ccc(N(C)C)cc1)C1=C(CC(C)(C)CC1=O)N2 (stereo not given)	-1	1	2	1	2	-1	.	.
CCOc1ccc2c(c1)c(N=O)c(O)n2C	-2	1	-1	1	94*	-6	62*	10*
Cc1ccc(NC(=O)C2OCCc3ccccc32)cc1Cl (stereo not given)	1	-1	-3	0	2	5	.	.
Cc1ccc(NC(=O)C2OCCc3ccccc32)cc1 (stereo not given)	-2	0	-5	0	118*	-6	104*	64*
COc1ccc(NC(=O)Nc2nnc(-c3cccs3)s2)cc1	0	0	33	16*	90*	3	102*	37*
O=C(/C=C/c1ccc(F)cc1)N1CCc2ccccc2C1	-1	0	7	1	100*	-19	136*	60*
CS(=O)(=O)N(CC(=O)Nc1cccc([N+](=O)[O-])c1)c1ccccc1	0	0	3	-2	90*	1	48*	83*
CC(=O)Nc1ccc(Nc2nnc(-c3ccc(C)c(S(N)(=O)=O)c3)c3ccccc23)cc1	-2	1	10	0	-1	7	.	.
CC(=O)N1CCN(S(=O)(=O)c2ccccc2)C1c1ccccc1 (stereo not given)	3	0	0	-1	102*	5	9	63*
COc1ccccc1C(=O)C1CCCN(C(=O)c2ccco2)C1 (stereo not given)	-7	1	-5	1	-1	-3	.	.
O=C(Nc1ccc(Cl)cc1)c1sccc1-n1cccc1	2	-1	-2	-41	138*	7	145*	28*
O=C(c1ccc(N2CCCCC2)c([N+](=O)[O-])c1)N(c1ccccn1)c1ccccn1	3	0	-4	0	-2	-1	.	.
O=C1c2ccccc2C(=O)N1CCc1ccccn1	1	0	0	0	99*	15	100*	10*
O=C(CN1CCCC1)Nc1nnc(-c2cccs2)s1	-20	0	-1	-12	126*	-93	125*	16*
Cc1nc(N2CCN(c3ccccc3)CC2)nc2c1C(=O)CC(C)C2 (stereo not given)	-1	0	-1	-3	92*	-6	62*	13*
COc1ccccc1NC(=O)c1ccccc1NC(=O)c1cc(Cl)ccc1NC(=O)c1ccco1	-2	-3	24	1	41	-3	.	.
Cc1cccnc1N=O	-6	0	1	.	.	-13	.	.
O=c1cc(-c2ccccc2)oc2ccc(Br)cc12	-4	0	4	1	99*	0	80*	39*
COc1ccc2nc(NC(=O)CSc3n[nH]c(N)n3)sc2c1	2	0	10	.	94*	-8	108*	22*
C/C(=N\N1CCN(c2ccccc2)CC1)c1ccccc1O	-1	0	-4	0	-2	-1	.	.
COc1cccc(CNC(=S)OC2CCC23CCC(c2ccccc2)CC3)c1 (stereo not given)	0	-1	7	.	.	-10	.	.
CC(=O)Nc1ccc(S(=O)(=O)N(C)CC(=O)OCC(=O)c2ccc[nH]2)cc1	-7	0	4	-1	1	-8	.	.
SMILES	ADAM17 inh	KLK7 zymogen act	rCAG RNA binder	GRIN3A LBD mod	AHR act	ADAM10 inh	AHR act confirm	PXR counter
Cc1cc(C)n(-c2nc3c(c(=O)[nH]c(=O)n3C)n2CC(O)c2ccccc2)n1 (stereo not given)	-2	0	-4	-6	80*	4	78*	45*
COc1ccc(NC(=O)c2cc3ccccc3cc2OC)cc1	-1	-5	8	3	96*	0	66*	12*
COc1ccc(CCN2CCC(CN3C(=S)NC[C@@H]3Cc3ccccc3)CC2)cc1OC	-7	-1	5	.	.	-1	.	.
COc1ccc(-c2ccc(NS(=O)(=O)c3cc([N+](=O)[O-])ccc3C)cc2)nn1	2	0	25	-4	2	10	.	.
COc1ccc(-c2cc(=O)c3cc(OC)ccc3o2)cc1	-77	3	0	-2	1	-314	.	.
Clc1cccc(-c2ccc(-c3nc4ccccn4c3NCc3ccccc3)cc2)c1	-66	3	10	20*	98*	-244	71*	7
Cc1cc(C)c2[nH]c(O)c(N=NC3=NC(=O)CS3)c2c1	2	0	17	1	95*	6	118*	16*
Cc1cc(=O)oc2cc(OCC(=O)NCc3ccccn3)ccc12	-23	0	1	1	8	-70	.	.
NC(=O)c1cccc(C(N)=O)n1	-4	0	-1	-1	2	1	.	.
O=C(NC(=S)Nc1ccc(Br)cn1)c1cccs1	-1	0	14	-12	84*	1	116*	16*
Cc1ccc2c(c1)c1nnc(SCC(=O)NC3CC3)nc1n2C	1	0	-1	.	79*	-5	100*	19*
C=CCNc1sc(C(=O)c2ccccc2)c(N)c1-c1nc2ccccc2s1	.	.	.	-1	132*	.	90*	44*
Cc1c(OC(C(=O)O)c2ccccc2)ccc2c3c(c(=O)oc12)CCC3 (stereo not given)	-45	-2	7	0	.	-96	.	.
Cc1ccc(S(=O)(=O)NC(=O)C2(C)CCN2C(=O)Cc2ccc(Cl)cc2Cl)nc1 (stereo not given)	-4	-1	8	.	.	-16	.	.
COC(=O)c1ccc(/C=C2\Oc3ccccc3NC2=O)cc1	-28	-5	6	2	8	-72	.	.
Cc1cc(-c2ccccc2)nc(N2CCN(c3ccccn3)CC2)n1	-2	0	-2	8	81*	-4	93*	19*
CSc1ncc(Cl)c(C(=O)NCc2cccnc2)n1	-1	0	2	-2	.	4	.	.
